Results published in PubChem BioAssay (NCI).
“And” between values parts separate entries of the source, which are not always exact repeats. Equal entries are not always repeated. Compounds without any hit were thinned out: in the full panel of roughly 83,000, 20% have a hit.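 Single-concentration screen, 48 h exposure, 96-well plates. Endpoint: percent growth. Below 10 = active.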 Unmarked numbers belong to inactive results. The source made the active and inactive calls.

These compounds were tested on MDA-MB-468 breast (assay: NCI-60 one-dose screen, 48 h (100 = growth as untreated, 0 = no growth, -100 = all killed)). Settings: 10 µM unless noted.

Structure (SMILES)	growth
COC(=O)c1c2c(c(C)[n+]([O-])c1C)C(=O)C=C(NCc1ccc(F)cc1)C2=O	-67% (active)
CCCCCCCC/C=C\CCCCCCCCOc1cccc(CC(=O)NCC[N+]2(C)CCOCC2)c1	86%
CCOC(=O)c1ccc2c(c1)nc(-c1ccc(OCc3ccccc3)c(OC)c1)n2-c1cc(C(C)(C)C)[nH]n1	77%
COc1ccc2c(c1)/C(=C/c1sc(=S)n(Cc3ccco3)c1O)C=N2	3.03% (active)
OC(CNC1CCCC1)Cn1c2ccccc2c2ccccc21 (stereo not given)	-21.2% (active)
c1ccc2c(c1)OC1OC2Oc2ccccc21	97.5%
O=C(O)C1(C(=O)O)CCC1.[NH2-].[NH2-].[Pt+2]	106%
CC(C)c1ccc2occ(C=C3C(=O)NC(=O)NC3=O)c(=O)c2c1	96.9%
Nc1c(C(=O)c2ccccc2)sc2nc(-c3cccs3)cc(-c3cccs3)c12	30.8%
O=[N+]([O-])c1cc(Cl)cc(Cl)c1O	104%
O=C(N/N=C/c1c(Cl)cccc1Cl)c1ccc(C(F)(F)F)nc1Nc1cccc(C(F)(F)F)c1	11.9%
O=C1/C(=C/c2ccc(Cl)cc2)CCC/C1=C\c1ccc(Cl)cc1	67.9%
Clc1ccc(Cc2ccncc2)cc1	99.2%
COc1cc(-n2nc(C(=O)Nc3ccc(C(=O)O)cc3)nc2-c2ccccc2)cc(OC)c1OC	0.458% (active)
CCN1CCN(c2nc(NCCCNc3ccnc4cc(Cl)ccc34)c3ccccc3n2)CC1	29.1%
O=C1CSC(c2ccccc2Cl)N1c1nnc(-c2ccncc2)o1 (stereo not given)	98.4%
COC(=O)c1c[n+]([O-])ccc1OC	106%
O=S(=O)(NCCCNc1cc(-c2cn(-c3ccccc3)nc2-c2cccc(O)c2)ccn1)c1cccc2ccccc12	-18.4% (active)
COc1cc(NC(=O)CCSc2nc3ccc(Cl)cc3c(=O)n2Cc2ccccc2)cc(OC)c1OC	93%
NC(=O)/C=C/C(=O)c1c(Cl)cccc1Cl	-83.5% (active)

Structure (SMILES)	growth
CCC(=O)NC1=C(Cl)C(=O)C(NC(=O)CC)=C(Cl)C1=O	-69.8% (active)
COc1cc(/C=C\c2cc(/C=C\c3ccc(O)c(OC)c3)n(C(=O)COc3ccc(Cl)cc3Cl)n2)ccc1O	12.5%
[Cl][Ru].c1ccc(-c2cccc(-c3ccccn3)n2)nc1.c1ccc(-c2ccnc3c2ccc2c(-c4ccccc4)ccnc23)cc1	-21.4% (active)
O=C1/C(=C/c2ccc(O)cc2)COc2ccc(O)c(O)c21	-2.18% (active)
NC(=O)OCCn1cc(-c2nc(-c3c[nH]c4ncccc34)cs2)c2ccccc21	12.4%
Fc1c[c-]c(-c2ccccn2)c(F)c1.Fc1c[c-]c(-c2ccccn2)c(F)c1.[Cl][Pt+].[Cl][Pt+].c1ccc([PH+](C[PH+](c2ccccc2)c2ccccc2)c2ccccc2)cc1	-2.28% (active)
COc1ccc2c(c1)c(-c1nc(-c3cn(C)c4ncccc34)cs1)cn2CCCN1CCCCC1	70.9%
CS(=O)(=O)c1nccc(-c2c(-c3cccc(OCCN4CCOCC4)c3)nc3sccn23)n1	37.6%
CCCCCCCn1cc2c(N[C@H](C)c3ccccc3)ncnc2n1	119%
Cc1cc(C2(c3cc(C)c(O)cc3C)OS(=O)(=O)c3ccccc32)c(C)cc1O	114%
COc1ccc2nc3cc(Cl)ccc3c(NCCN)c2c1	-61.6% (active)
CC(CN(C)C)CN1c2ccccc2CCc2ccccc21 (stereo not given)	41.7%
C=C(C)[C@@H]1CC[C@]2(C(=O)N3CCNCC3)CC[C@]3(C)[C@H](CC[C@@H]4[C@@](C)(CCC(=O)N5CCNCC5)[C@H](C(=C)C)CC[C@]43C)[C@@H]12	49.5%
CC(C)C(C)(C)c1ccc(O)cc1	91.1%
COc1ccc(C2=NC(=O)NC2c2ccc(OC)cc2)cc1 (stereo not given)	43.9%
CC1=C/C(=C(\c2cc(C)c(O)c(C(=O)O)c2)c2c(Cl)cccc2Cl)C=C(C(=O)O)C1=O	104%
CCCCN1C(=O)/C(=c2\sc3n(c2=O)C2C(NN=3)N(CC)C(=O)N2CC)c2ccccc21 (stereo not given)	1.69% (active)
CCN1CCN(Cc2ccc(-c3cc4c(N[C@H](C)c5ccccc5)ncnc4[nH]3)cc2)CC1	-38.9% (active)
CCOC(=O)c1csc(N)n1	95.6% and 91.5%
C=CC(=O)Nc1cccc(Nc2nc(SC)nc(-c3cccc([N+](=O)[O-])c3)c2C#N)c1	55.9%
